HEK293 tox = qHTS of GLP-1 Receptor Inverse Agonists: Cytotox Screen | HEK293 cAMP-luciferase reporter cells, luminescence, 24 h | Potency, µM (highest dose often 38.3 µM), hits mostly inhibitors | 0.13% of 410,000 active;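 also: loss of luciferase light is scored as toxicity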
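Cells in DMEM/10% Nu serum/1% pen-strep, 1536-well format. Pre-incubated 12 h, dosed with 23 nL compound, incubated a further 24 h. Luciferase detection, 12 min at room temp, luminescence.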
GLP-1R inv ag = qHTS of GLP-1 Receptor Inverse Agonists (Inhibition Mode); HEK293 GLP-1R CRE-luciferase, luminescence, 24 h; GLP-1R form is constitutively active; AID 624417, 2012; 1.6% of 410,000 active; Potency, µM (doses to about 38.3 µM), hits mostly inhibitors; also: nearly all actives have a fitted effect of over 55% in size
Target sequence (P43220 whole entry, looked up): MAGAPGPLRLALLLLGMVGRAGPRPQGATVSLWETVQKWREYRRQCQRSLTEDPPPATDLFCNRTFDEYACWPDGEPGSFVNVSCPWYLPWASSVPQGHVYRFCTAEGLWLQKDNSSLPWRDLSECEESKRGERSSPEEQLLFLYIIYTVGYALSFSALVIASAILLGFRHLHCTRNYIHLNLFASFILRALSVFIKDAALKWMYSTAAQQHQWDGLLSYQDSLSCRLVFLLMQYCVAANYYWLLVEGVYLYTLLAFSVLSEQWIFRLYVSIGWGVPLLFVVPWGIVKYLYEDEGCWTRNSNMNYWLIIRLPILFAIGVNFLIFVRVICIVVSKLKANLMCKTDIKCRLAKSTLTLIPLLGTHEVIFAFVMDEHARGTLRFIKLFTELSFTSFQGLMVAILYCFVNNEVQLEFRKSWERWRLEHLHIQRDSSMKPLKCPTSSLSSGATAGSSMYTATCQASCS
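qHTS in 1536-well format: reporter HEK293 cells expressing constitutive GLP-1R activity in DMEM + 10% Nu serum, 24 hr with compounds at 37 deg C, luminescence read after 12 min with detection reagent.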
GLP1R ag = qHTS of GLP-1 Receptor Agonists; 0.007% of 380,000 active; Glucagon-like peptide 1 receptor (Homo sapiens), P43220; HEK293 GLP-1R CRE-luciferase, luminescence, 4-6 h; cells express a hypersensitive GLP-1R form; AID 624172, 2012; Potency, µM (highest dose often 45.6 µM), hits mostly activators
Mito fusion yeast = qHTS Assay for Small Molecule Inhibitors of Mitochondrial Division or Activators of Mitochondrial Fusion; S. cerevisiae fusion-defective mutant growth rescue, CellTiterGlo 48 h; Potency, µM (top dose mostly 46.1 µM), actives largely listed as activators; 0.23% of 320,000 active; also: nearly all actives have a fitted effect of over 45% in size
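Read-out: ATP-based luminescence (CellTiterGlo, 10 min ambient) reporting growth of fusion-defective ts yeast after 48 hours at 37C on glycerol/ethanol YPEG medium in the presence of compound.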
BRCA1 expr act = qHTS Assay to Identify Small Molecule Activators of BRCA1 Expression; MCF7-BRCA1-FFLuc reporter, luminescence, 48 h; response scale: scaled: vehicle 0%, 10 µM genistein 100%; Potency, µM (series often up to 46.1 µM), hits mostly activators; 1.1% of 380,000 active; also: nearly all actives have a fitted effect of over 80% in size
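First, MCF7-BRCA1-FFLuc cells (2000/well) attach for 2 h; next, compounds are pin-added and incubated 48 h at 37 °C; finally, luciferase reagent is added and luminescence read after 15 min.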
Numbers stand for hits. The list is not random: actives were taken first. Their share in the collection is about 2.8%. Calls follow the shape of the dose curve; as a rule, active = well fitted curve in the direction sought with a large enough effect; inconclusive = small, poorly fitted or top-dose-only effect, or another doubt; inactive = no such curve, though single readings can be large; an effect the other way counts as inactive or inconclusive.

Screening Cc1nc(NCCc2ccccc2)sc1C(=O)N(C)C returned HEK293 tox inactive, GLP-1R inv ag inactive, GLP1R ag inactive, Mito fusion yeast inactive and BRCA1 expr act inconclusive.
`COc1ccc(C(=O)N2CCn3c2nc2ccccc23)cc1` gave HEK293 tox inactive, GLP-1R inv ag inactive, GLP1R ag inactive, Mito fusion yeast inactive and BRCA1 expr act 13µM.
`Cc1ccc(-c2cn(-c3cccc(Cl)c3)c(S(=O)(=O)CC(=O)Nc3cccc(C)c3)n2)cc1` gave HEK293 tox inactive and GLP-1R inv ag 8.91µM.
`COc1cccc(Nc2c3c(nc4c(-c5ccccc5)c(C)nn24)CCC3)c1` gave HEK293 tox inactive, GLP-1R inv ag 5µM, GLP1R ag inactive, Mito fusion yeast inconclusive and BRCA1 expr act inactive.
Screening CCOC(=O)c1cccc(NC(=O)CC2C(=O)N(c3ccc(Cl)cc3)C(=O)N2C2CCCC2)c1 (configuration not stated) returned HEK293 tox inactive and GLP-1R inv ag 13µM.
Screening Cn1ccsc1=NC(=O)c1cccc(OC(F)F)c1 returned HEK293 tox inactive, GLP-1R inv ag inactive, GLP1R ag inactive, Mito fusion yeast inactive and BRCA1 expr act 8.9µM.
Screening COC(=O)c1cc(O)cc(OC)c1Oc1cc(C)cc(O)c1C(=O)O returned HEK293 tox inactive, GLP-1R inv ag 8.9µM, GLP1R ag inactive, Mito fusion yeast inactive and BRCA1 expr act inactive.
For O=C(Nc1ccc2c(c1)OCCO2)C(C1CC1)n1c(=O)c(-c2cc3ccccc3[nH]2)nc2ccccc21 (configuration not stated) the results were HEK293 tox inactive and GLP-1R inv ag 11µM.
`COc1ccc(CNC(=S)Nc2cc(C)ccc2C)cc1` gave HEK293 tox inactive, GLP-1R inv ag inconclusive, GLP1R ag inactive, Mito fusion yeast inactive and BRCA1 expr act inactive.
For COc1cccc(Nc2ncnc3ccccc23)c1 the results were HEK293 tox inactive, GLP-1R inv ag inactive, GLP1R ag inactive, Mito fusion yeast inactive and BRCA1 expr act 11µM.
Screening c1ccc(CCNc2nc3ccccc3s2)cc1 returned HEK293 tox inactive, GLP-1R inv ag inactive, GLP1R ag inactive, Mito fusion yeast inactive and BRCA1 expr act 11.2µM.
`COc1n[nH]c(C(=O)Nc2cc(Cl)ccc2Cl)c1[N+](=O)[O-]` gave HEK293 tox inactive, GLP-1R inv ag inactive, GLP1R ag inactive, Mito fusion yeast inactive and BRCA1 expr act inactive.
`CCN(CC)S(=O)(=O)c1ccc2oc(C(=O)NC3CCCc4ccccc43)c(C)c2c1` (configuration not stated) gave HEK293 tox inactive, GLP-1R inv ag 8.9µM, GLP1R ag inactive, Mito fusion yeast inactive and BRCA1 expr act inactive.
For COc1cccc(/C=N/Nc2ncccc2[N+](=O)[O-])c1OC the results were HEK293 tox inactive, GLP-1R inv ag inconclusive, GLP1R ag inactive, Mito fusion yeast inactive and BRCA1 expr act inconclusive.
For Cn1c(=O)[nH]c(=O)c2c1nc(N1CCN(Cc3ccccc3)CC1)n2CCCc1ccccc1 the results were HEK293 tox inactive, GLP-1R inv ag inactive, GLP1R ag inactive, Mito fusion yeast inactive and BRCA1 expr act inactive.
`COc1ccc(OC)c(Nc2c3c(nc4ccccc24)CCC3)c1` gave HEK293 tox inconclusive, GLP-1R inv ag inconclusive, GLP1R ag inconclusive, Mito fusion yeast inactive and BRCA1 expr act inactive.
Screening CCOC(=O)c1cccc(Nc2ncnc3ccc(C)cc23)c1 returned HEK293 tox inactive, GLP-1R inv ag 11µM, GLP1R ag inactive, Mito fusion yeast inactive and BRCA1 expr act inactive.
Screening Cc1noc(C)c1CSc1ccccc1C(=O)Nc1nccs1 returned HEK293 tox inactive, GLP-1R inv ag inactive, GLP1R ag inactive, Mito fusion yeast 35µM and BRCA1 expr act inactive.

Bioassay records from PubChem.
